Data taken from PubChem BioAssay AID434958 (Southern Research Specialized Biocontainment Screening …, 2010).
Among all 1,200 compounds or so, about 400 (33%) were called active. No rule for the calls is given here. The list is a sample of the results. Potency and affinity values are given separately.

assay: mammalian cell cytotoxicity, dose response, cytotoxicity control (AID 434958); conditions: cytotoxicity counter-screen; series mostly up to 40 µM; viability: at the top concentration;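 also: cells exposed to compound for 72 hours before readout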

SMILES	viability
CCOC(=O)N1CCN(C(=O)CSc2nnc(-c3ccccc3OC)o2)CC1	96.8% (inactive)
O=C(N/N=C/c1cccc(NC(=O)c2ccc(Cl)cc2)c1)c1cccc(O)c1	88.1% (inactive)
NNC(=O)c1cccc(O)c1	103% (inactive)
Cc1cc(C2C(=O)c3ccccc3C2=O)c(C)c(C)c1C	90.2% (inactive)
CCCCNC(=O)/C(=C/c1ccccc1)NC(C)=O	106% (inactive)
CCOC(=O)c1ccc(-c2ccc(C=O)o2)cc1	99.5% (inactive)
COc1ccc([C@H]2CC(=O)C=C(/C=C/c3ccccc3)C2)cc1OC	82% (inactive)
NS(=O)(=O)c1cccnc1Nc1c(Cl)cccc1Cl	103% (inactive)
COCCSc1nc2sc3c(c2c(=O)n1-c1ccccc1)CCN(C)C3	98.3% (inactive)
CCOC(=O)C1CCCN(c2ccc(NC(=O)c3snc4c(=O)[nH]cnc34)cc2)C1 (stereo not given)	103% (inactive)
O=C(COC(=O)c1ccc([N+](=O)[O-])s1)NCc1ccccc1	97.2% (inactive)
Cc1ccsc1C(=O)NNC(=O)c1csc(N2CCOCC2)n1	102% (inactive)
COc1ccc2ccccc2c1/C=N/NC(=O)c1cccc(Br)c1	82.7% (inactive)
COc1cc(/C=C/C(=O)NC(C)(C)C)ccc1OCc1ccccc1	91.2% (inactive)
COc1ccc(/C=C/C(=O)N(C(C)C)C(C)C)cc1Br	97% (inactive)
COC(=O)c1ccc(/C=N/NC(=O)c2cccc(F)c2)cc1	94.4% (inactive)
CC1(C)CC(=O)c2cc(C(=O)NCc3ccco3)c(=O)n(-c3ccccc3)c2C1	96.6% (inactive)
CCC1(c2ccc(Cl)cc2)NC(=S)N(c2ccc(C)cc2)N1 (stereo not given)	95.2% (inactive)
CC(=O)NC(=S)Nc1ccc(NC(=O)c2cccnc2Cl)cc1	95.4% (inactive)
CCCCN=C1CC(C)(C)CC(=O)/C1=C(/O)CCC	101% (inactive)
CCOC(=O)c1c(C)[nH]c(C(=O)COC(=O)CCC2CCCC2)c1C	105% (inactive)
CCc1cc2c(=O)oc(-c3ccccc3F)nc2s1	104% (inactive)
CCOc1ccc2nc(SC3CC(=O)N(c4cccc(OC)c4)C3=O)sc2c1 (stereo not given)	100% (inactive)
CCCCN1C(=O)c2ccc(C(=O)Nc3cccc(C)c3C)cc2C1=O	98.7% (inactive)

SMILES	viability
CCOC(=O)c1nc(N2CCN(C(=O)OCC)CC2)c2c3c(sc2n1)CCCC3	86.8% (inactive)
CC(=O)Nc1ccc(C(=O)N(C2=NC(C)CS2)c2ccc(Cl)cc2)cc1 (stereo not given)	84.4% (inactive)
COc1ccc(C2C(C#N)=C(SCC(=O)Nc3ccc(C)cc3)NC3=C2C(=O)CC(C)(C)C3)cc1 (stereo not given)	84.9% (inactive)
CCCCNC(=O)c1onc(CSc2ccccc2CC)c1C(=O)O	99.5% (inactive)
CCCC(=O)N1CCN(c2ccc(NC(=S)NC(=O)CC)cc2)CC1	83.8% (inactive)
CCCC(=O)Nc1ccc(NC(=S)NC(=O)c2cccs2)cc1	96.4% (inactive)
Cc1ccc(C(=O)OCCN2CCN(c3ncc(C(F)(F)F)cc3Cl)CC2)cc1	89.8% (inactive)
N#Cc1c(-c2cccs2)cc(-c2ccccn2)nc1N	87.3% (inactive)
Cc1cc(C)c2c(N)c(S(=O)c3ccc(C(C)(C)C)cc3)sc2n1 (stereo not given)	102% (inactive)
CC(=O)c1ccc(OCCCC(=O)OCC(=O)N2CCN(c3ccccc3)CC2)cc1	100% (inactive)
Cc1nnc(SCc2cccc(Cl)c2)n(N)c1=O	95.2% (inactive)
Cc1cccc(/C=N\NC(=O)c2csnn2)c1	99.9% (inactive)
O=C(Cc1ccc(Cl)cc1Cl)Nc1ccc(OC(F)F)c(Cl)c1	104% (inactive)
CCOC(=O)Cn1c(C)cc(=O)c2cccc(C)c21	105% (inactive)
O=C(Nc1ccccc1Br)c1cccc2ccccc12	91.8% (inactive)
Cc1ccn2c(CNCCn3nc(C)cc3C)c(C(=O)N3CCCCCC3)nc2c1	98.5% (inactive)
COc1ccc(C(=O)NC(=S)NC(C)(C)C)cc1Br	82.4% (inactive)
COc1ccc(C2(CNC(=O)c3cc([N+](=O)[O-])cc([N+](=O)[O-])c3)CCCC2)cc1OC	95.8% (inactive)
CN1C2CCC1CC(OC(=O)c1ccc([N+](=O)[O-])cc1)C2 (stereo not given)	104% (inactive)
CCC(=O)c1ccc(OCc2ccc(C(=O)OC)cc2)c(OC)c1	106% (inactive)
O=C(COC(=O)Cc1ccc(S(=O)(=O)N2CCCCC2)s1)Nc1ccc2c(c1)OCO2	97% (inactive)
CC(=O)Nc1ccc(SCC(=O)c2cc(C)n(CC(F)(F)F)c2C)cc1	95.3% (inactive)
CCOC(=O)Cn1c(=NC(=O)C2CC2)sc2c(C)cc(C)cc21	97.5% (inactive)
O=C(OCC(=O)N(Cc1ccccc1)C1CCS(=O)(=O)C1)c1cc2c(s1)CCCC2 (stereo not given)	87.1% (inactive)

SMILES	viability
O=C(COc1ccccc1[N+](=O)[O-])N(Cc1cccc(Br)c1)C1CCS(=O)(=O)C1 (stereo not given)	95% (inactive)
Cc1ccc(C(=O)NCC2(c3ccccc3)CCCC2)cc1	81% (inactive)
CC(NC(=O)CSc1nc2ccccc2c(=O)[nH]1)c1ccccc1 (stereo not given)	91.8% (inactive)
COCCNC(C(=O)Nc1ccc(C)cc1[N+](=O)[O-])c1ccccc1 (stereo not given)	96.9% (inactive)
CCOC(=O)COc1nc(-c2ccc(Cl)cc2)cc(-c2ccco2)c1C#N	98.2% (inactive)
CN(c1ccc(OCC(=O)OCC(=O)c2c(N)n(C)c(=O)n(C)c2=O)cc1)S(=O)(=O)c1ccc2ccccc2c1	99.8% (inactive)
CC1(C)CC(CCNC(=O)CCl)(c2ccccc2)CCO1 (stereo not given)	81.7% (inactive)
Cn1ccnc1C(=O)Cc1ccc([N+](=O)[O-])cc1	94.1% (inactive)
CCOC(=O)c1sc(NC(=O)CSc2n[nH]c(CC(C)C)n2)nc1C	86.7% (inactive)
Cc1ccccc1C(=O)NC(=S)Nc1sc2c(c1C#N)CCC(C)C2 (stereo not given)	90.5% (inactive)
CCOC(=O)c1c(NC(=O)C(=O)N/N=C/c2ccccc2OC)sc2c1CCCCC2	96.4% (inactive)
Cc1cc(C(=O)CSc2nnnn2-c2ccccc2)c(C)n1-c1ccc2c(c1)OCO2	81.2% (inactive)
O=C(Nc1nc(-c2ccc(F)c(F)c2)cs1)c1cnccn1	82.3% (inactive)
COc1c(NC(C)=O)c2ccccc2c2ccccc12	106% (inactive)
COc1ccc2nc(SCc3cccc(C)c3)nc(C)c2c1	85.5% (inactive)
NC(=S)N/N=C/c1cccc(/C=N/NC(N)=S)c1	93.9% (inactive)
O=C(Cn1c(=O)c2cccn2c2ccccc21)NCCc1ccc(Cl)cc1	104% (inactive)
Cc1ccc(-n2ncc3c(=O)n(CC#N)cnc32)cc1C	89% (inactive)
COc1ccc(C2CC(c3c(-c4ccccc4)c4cc(Cl)ccc4[nH]c3=O)=NN2S(C)(=O)=O)cc1 (stereo not given)	85.1% (inactive)
CC(=O)c1sc(N/N=C\c2ccc(N(C)C)cc2)nc1C	96.8% (inactive)
CC(C)c1ccc(/C=C/C(=O)NC2CCCCC2)cc1	101% (inactive)
CN(C)/N=C/c1ccc(/C=N/NC(N)=S)o1	95.5% (inactive)
